This is a sample that favours compounds with a hit; in the whole collection about 21% have one here.
Pf growth 48h = Primary qHTS for delayed death inhibitors of the malarial parasite plastid, 48 hour incubation; 310,000 tested, 5.9% active; P. falciparum luciferase growth in erythrocytes, 48 h; Potency, µM (series often up to 28.7 µM), inactives show at the highest dose activity change, negative = inhibition, usual class: inhibitors; further: potency means the concentration at half of the fitted maximal effect; on the % scale 0 is the no-effect control and ±100 the full control effect
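Cell-based growth assay: transgenic P. falciparum expressing firefly luciferase, cultured in red cells within RPMI 1640 containing 0.5% w/v Albumax, 24 mM bicarbonate and gentamycin. A drop in luciferase activity indicates inhibition.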
Shiga inhibitor = A qHTS for Small Molecule Inhibitors of Shiga Toxin; Vero cells, Shiga toxin protein synthesis inhibition reporter; inhibition, % at 38.7 µM; 290,000 tested, 9.2% active; in the data active means inhibition mostly above about 28%, no sharp cut-off; inactive means mostly below about 43%; further: 0% is about no effect
Pf growth 96h = Primary qHTS for delayed death inhibitors of the malarial parasite plastid, 96 hour incubation; P. falciparum luciferase reporter growth, 96 h; Potency, µM (titrated, usually from 28.7 µM), for the others: at the top dose activity change, negative = inhibition, actives largely listed as inhibitors; 320,000 tested, 6.9% active; further: potency means the concentration at half of the fitted maximal effect; on the % scale 0 is the no-effect control and ±100 the full control effect
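P. falciparum expressing integrated firefly luciferase, in erythrocytes at 2% hematocrit, 0.05% parasitemia, incubated with compounds 96 h at 37 C, 5% CO2. Growth inhibition read as loss of luminescence; two-generation exposure targets delayed-death apicoplast inhibitors.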
CHX counter = Cycloheximide Counterscreen for Small Molecule Inhibitors of Shiga Toxin; AID 2314, 2010; 300,000 tested, 12% active; max response, %; cell reporter, cycloheximide protein synthesis inhibition counterscreen; in the data active means max response mostly above about 13%, no sharp cut-off; inactive means mostly below about 14%; further: read at 38.3 µM for the half of the compounds with a filed dose; 0% is about no effect
An asterisk follows results filed as active; i = inactive; ? = inconclusive; · = not tested or not shown; [ ] = another dose, or the depositor's remark. Unless noted, the call rests on the fitted dose curve; in most records, active means well fitted inhibition curve with a large enough effect; inconclusive means small, poorly fitted or top-dose-only effect, or another doubt; inactive means no such curve, though single readings can be large or run the other way.

SMILES	Pf growth 48h	Shiga inhibitor	Pf growth 96h	CHX counter
COc1ccc2c(c1)c(/C=C/c1cc[n+](C)cc1)cn2C	1.2µM*	-7	0.37µM*	-3
CC(C)(C)N1CC23CCC(C[C@@H]2C1=O)O3 (stereo partly drawn)	22%	·	117%	·
COc1cccc(CN2CCN(C(c3ccccc3)c3ccccc3)CC2)c1O	?	-7	0.41µM*	-3
O=C(NCCc1ccccn1)c1ccc2nc(Cc3ccccc3F)oc2c1	33%	105*	14%	62*
Cc1ccc(Cl)c(OCC(=O)Nc2ccc3c(c2)OCCO3)c1	113%	112*	·	52*
CC1CCc2c(C(=O)NCCN3CCOCC3)csc2C1 (stereo not drawn)	60%	11	8.3µM*	9
CCn1nc(C(=O)N[C@@H](CCSC)c2nc3ccccc3[nH]2)c2ccccc2c1=O	·	23	?	25*
Cc1nc(SCc2nnc(-c3ccc(Cl)cc3)o2)c2c3c(sc2n1)CCC3	12%	-8	-16%	-1
Cc1cccc(CS(=O)(=O)Cc2ccc(C(=O)NC3CCCC3)o2)c1	?	21	1%	14
COc1ccc(C(=O)N/N=C/C(Br)=C/c2ccccc2)cc1	?	60*	-20%	31*
O=C(Nc1ccon1)c1ccc(S(=O)(=O)N2CCCCCC2)cc1	9.3µM*	15	?	-2
CCN1C(=O)CSC1=Nc1ccc(C(=O)O)cc1	?	·	?	8
CCN1CCN(Cc2ccc(NC(=O)c3ccc(C)c(NC(=O)c4ccno4)c3)cc2C(F)(F)F)CC1	?	-10	?	-7
COc1ccc(NC(=O)CSc2nc(C)cs2)c(OC)c1	20%	51	?	18
COc1ccc(/C=C/C(=O)c2c(O)ccc3c(C)cc(=O)oc23)cc1	10µM*	-8	i	-3
COc1ccc(Cn2nnnc2CN2CCC(c3nc4ccccc4s3)CC2)cc1	12µM*	2	182%	7
COC(=O)c1sccc1NS(=O)(=O)c1ccccc1	3%	-7	?	-2
Cn1c(SCC(=O)NC2CCCC2)nc2cccnc21	-11%	-13	0%	-3
Cc1nn(C(C)C(=O)Nc2ccccc2Cl)c(=O)c2nn(-c3ccccc3)c(C)c12 (stereo not drawn)	-22%	-15	12µM*	-10
O=C(Nc1ccnn1C1CCN(Cc2cccnc2)CC1)c1ccccc1Cl	0%	-32	?	-3
CN(C)Cc1cc(CN(C)C)c(O)c(CCc2ccccc2)n1	·	-7	-34%	-3
C[N+]1=C(/C=C/Nc2ccccc2Cl)C(C)(C)c2ccccc21	12µM*	-8	?	-4
CS(=O)(=O)c1nc2ccccc2n1Cc1ccccc1	-15%	12	-5%	-2
COc1ccc(C[C@H]2CN3C(=NC[C@@H]3Cc3ccc(O)cc3)N2C[C@H](C)NC(=O)CCC2CCCCC2)cc1	2.1µM*	-4	0.93µM*	-7
CCCC(=O)Nc1nc2c(s1)COc1ccccc1-2	86%	31*	52%	24*
SMILES	Pf growth 48h	Shiga inhibitor	Pf growth 96h	CHX counter
Cc1cc(C=C2C(=O)NC(=S)NC2=O)c(C)n1-c1ccc2c(c1)OCO2	-3%	24*	?	39*
O=C(CSc1ccc2nnc(CCNC(=O)c3ccccc3)n2n1)Nc1ccc(F)cc1F	1%	-21	?	1
NN/C(=C\[N+](=O)[O-])Nc1ccc(Cl)cc1	-12%	40	17%	13
COc1cc(NS(=O)(=O)c2cccc([N+](=O)[O-])c2)c2ncccc2c1	·	-4	·	9
CCN(CC)S(=O)(=O)c1ccc(C)c(NC(=S)NNC(=O)C2CC2)c1	-16%	-9	1%	6
CCCCNC(=O)NNC(=O)c1ccco1	7%	-3	-66%	-3
O=C(CSc1nnc(NC2CCCCC2)s1)Nc1ccc(N2CCOCC2)cc1	17%	41*	1%	21*
CCN(C(=O)CSc1nnnn1C)C1CCS(=O)(=O)C1 (stereo not drawn)	7%	·	43%	·
COc1ccc(-c2ccc(-c3noc(C)n3)c(OC)n2)cc1	55%	62	?	23*
Cc1cccc(NC(=O)NCCCCc2ccccc2)c1	?	23*	?	10
CS(=O)(=O)c1ccc(C(=O)OCc2nnc(-c3ccccc3)o2)cc1[N+](=O)[O-]	0%	21	2%	25*
COCCNC(=S)N1CCN(c2nc(-c3ccc(Cl)cc3)cs2)CC1	30%	13	?	-2
Cc1oc(-c2cccc(Cl)c2)nc1CN1CCC(C(=O)NC2CC2)CC1	16%	1	45%	-1
CCOc1ccc(/C=C/C(=O)c2c(O)cc(C)oc2=O)cc1	31%	57*	36%	42*
CCCCc1nc2cc(Cl)ccc2o1	23%	-5	?	-2
Cc1cc(NC(=O)CSc2nc3sc(C)c(C)c3c(=O)n2C2CCCC2)no1	43%	-4	?	-8
O=C1CCC(=O)N1c1ccc(-c2nc3ccccc3s2)cc1	i	62*	41%	35*
O=C(CN1CCN(S(=O)(=O)c2ccc3ccccc3c2)CC1)Nc1ccc2c(c1)CCC2	4%	-3	-10%	-4
CC(C)[C@H](NC(=O)c1ccco1)C(=O)N(C)Cc1ccc(C(F)(F)F)cc1	-4%	-11	4%	9
CCN1CCN(S(=O)(=O)Cc2ccccc2Cl)CC1	11%	2	?	-3
Cc1nc(CSc2nnc(N)s2)cs1	1%	7	?	-1
O=C(O)COc1ccccc1/C=N/NC(=O)CNC(=O)c1ccc(F)cc1	29%	-2	33%	-3
COCCNC(=O)C(=O)N/N=C/c1cccs1	3%	23	26%	7
Cc1noc(C)c1CSc1nc2ccccc2s1	1%	39	11%	18
Cc1ccc(C)c(NC(=S)NNC(=O)c2csc(C)c2C)c1	15%	22*	30%	18*
SMILES	Pf growth 48h	Shiga inhibitor	Pf growth 96h	CHX counter
CCC1(C)NC(=O)N(/N=C/c2cc(OC)c(O)c(OC)c2)C1=O (stereo not drawn)	14%	22	-17%	-5
CC[C@H]1[C@@H]2C=C[C@@H]3[C@H]4C/C=C\C(=O)NCCC[C@@H]5NC(=O)C(=C5O)C(=O)CC[C@@H]4C[C@@H]3[C@H]2C[C@H]1C	·	-25	·	-11
O=C(OCc1ccc(F)cc1)c1ccc2ccccc2n1	18%	46*	0%	25*
C/C(=N/NC(=O)c1cc(O)c(O)c(O)c1)c1ccc([N+](=O)[O-])cc1	9.3µM*	23	33%	5
Cc1[nH]c2ccc(Br)cc2c(=S)c1C/C=C/Cl	?	12	8.3µM*	-3
CCn1c(/C=C2\C(=O)N(C(C)C)c3ccccc32)nc2ccccc2c1=O	3.7µM*	-9	?	-2
COc1ccc2c([N+](=O)[O-])c(Cl)[nH]c2c1	10%	-19	-17%	2
Cc1nnc(SCCn2c(N3CCCCCC3)nc3c2c(=O)[nH]c(=O)n3C)s1	-12%	-13	49%	-2
COc1ccc(CN2CCN(Cc3cccc(F)c3)CC2)cc1OC	11%	-10	29%	-4
Cn1c(CNC(=O)c2ccco2)nnc1SCC(=O)c1ccc(F)cc1	3%	-2	45%	6

Compound activity: PubChem, National Center for Advancing Translational Sciences (NCATS)
